Measurements from PubChem BioAssay (NCATS).
Where “and” joins values, the source holds several entries; their conditions need not be identical. Equal entries are not always repeated. Records with an inconclusive call do not appear. Entries that show only a call come without a potency. Calls of active or inactive are those of the source. Unless noted, calls follow the shape of the full dose curve.

Columns and labels:
[1] = target: Androgen receptor (Homo sapiens) (UniProt P10275); experiment: qHTS assay for small molecule antagonists of androgen receptor signaling (AID 588516; active = well fitted curve in the direction sought with a large enough effect in the signal ratio, with a control signal flat, not every such curve was filed as active; the % refers to the signal ratio)
How it was run: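 Compounds tested in titration against 10 nM R1881 in AR-responsive bla reporter HEK 293 cells; CCF4 fluorescence (460/530 nm) after 16 h exposure gave IC50 and efficacy.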

[2] = target: Bile acid receptor (Homo sapiens) (UniProt Q96RI1); experiment: qHTS assay for small molecule antagonists of farnesoid X receptor signaling (AID 588526)
How it was run: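 Antagonist mode: titrated compounds tested against chenodeoxycholic acid stimulation (normalized to 50 uM CDCA and DMSO) in GeneBLAzer HEK293T cells for 16 h. Beta-lactamase read by CCF4 fluorescence; IC50 from Hill fits.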

[3] = target: Glucocorticoid receptor (Homo sapiens) (UniProt P04150); experiment: qHTS assay for small molecule antagonists of glucocorticoid receptor signaling (AID 588533; active = well fitted inhibition curve with a large enough effect in the signal ratio, with a control signal flat, not every such curve was filed as active; the % refers to the signal ratio)
How it was run: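 Antagonist-mode qHTS: compound titrations added to GRE-bla HeLa cells, then dexamethasone 2 nM final; 18 h, 37 C. CCF4 FRET fluorescence normalized to dexamethasone and DMSO; IC50 from Hill fit.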

[4] = qHTS assay for small molecule antagonists of peroxisome proliferator-activated receptor delta signaling (AID 588535; active = well fitted inhibition curve with a large enough effect in the signal ratio, with a control signal flat, not every such curve was filed as active; the % refers to the signal ratio;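 as to max response: cells co-treated with a PPAR-delta agonist as stimulator during compound exposure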); conditions: HEK293T PPARd-UAS-bla, beta-lactamase FRET ratio, 18 h; 460 nm channel
How it was run: (§1)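 Cells were seeded at 4000 per well in assay medium containing 2% charcoal/dextran FBS and held 5 hrs at 37 C. Compounds were then added for 18 hrs. CCF4 substrate was applied for 2 hrs at room temperature before fluorescence reading.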

[5] = target: Peroxisome proliferator-activated receptor delta (Homo sapiens) (UniProt Q03181); experiment: as above
How it was run: as §1

[6] = target: Peroxisome proliferator-activated receptor gamma (Homo sapiens) (UniProt P37231); experiment: qHTS assay for small molecule agonists of peroxisome proliferator-activated receptor gamma signaling (AID 588536; active = well fitted curve in the direction sought with a large enough effect in the signal ratio, with a control signal flat, not every such curve was filed as active; the % refers to the signal ratio)
How it was run: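 HEK293 UAS-bla reporter line, 1% charcoal/dextran FBS; titration, 16 h, 37 C; CCF4 loading 2 h RT; fluorescence 460/530 nm. Normalized to rosiglitazone 2 uM = 100%, DMSO = 0%.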

[7] = target: Peroxisome proliferator-activated receptor gamma (Homo sapiens) (UniProt P37231); experiment: qHTS assay for small molecule antagonists of peroxisome proliferator-activated receptor gamma signaling (AID 588537; active = well fitted inhibition curve with a large enough effect in the signal ratio, with a control signal flat, not every such curve was filed as active; the % refers to the signal ratio;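 also: reporter cells co-stimulated with 50 nM rosiglitazone agonist during compound treatment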)
How it was run: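 Step one: plate 3000 HEK293 UAS-bla cells per well in medium with 1% stripped serum and hold 6-6.5 h at 37 C. Step two: add compound and 50 nM agonist for 16 h. Step three: CCF4 loading, fluorescence read.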

[8] = target: Vitamin D3 receptor (Homo sapiens) (UniProt P11473); experiment: qHTS assay for small molecule antagonists of vitamin D receptor signaling (AID 588541);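 also: receptor activated by calcitriol during compound treatment; series mostly up to about 77 µM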
How it was run: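 VDR-UAS-bla HEK293T cells in 2% charcoal-stripped FBS were stimulated with 1-alpha,25-dihydroxyvitamin D3 (3 nM final) plus compound for 16 h at 37 C. The beta-lactamase CCF4 readout was normalized to 50 nM agonist and DMSO, and Hill fits gave IC50.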

[9] = target: Vitamin D3 receptor (Homo sapiens) (UniProt P11473); experiment: qHTS assay for small molecule agonists of vitamin D receptor signaling (AID 588543)
How it was run: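 Measured: β-lactamase reporter activity (CCF4, 405 nm excitation, 460/530 nm emission) in HEK293T VDR-UAS-bla cells after 16 h compound exposure at 37 °C. Normalization against 50 nM 1α,25-dihydroxyvitamin D3 and DMSO; Hill-fit EC50.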

[10] = target: Glucocorticoid receptor (Homo sapiens) (UniProt P04150); experiment: qHTS assay for small molecule agonists of glucocorticoid receptor signaling (AID 588532; active = well fitted curve in the direction sought with a large enough effect in the signal ratio, with a control signal flat; the % refers to the signal ratio); conditions: HeLa MMTV-bla, beta-lactamase ratio, agonist, 18 h; stronger effect = higher value; percent of dexamethasone control, DMSO zero
How it was run: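 Cells were plated and rested 3-5 h at 37 C, compounds were added in titration and incubated 18 h, then CCF4 substrate was loaded for 2 h at RT before reading blue/green fluorescence. EC50 came from Hill-equation fitting.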

Chain of Vitamin D3 receptor (Homo sapiens) (P11473 whole entry, looked up): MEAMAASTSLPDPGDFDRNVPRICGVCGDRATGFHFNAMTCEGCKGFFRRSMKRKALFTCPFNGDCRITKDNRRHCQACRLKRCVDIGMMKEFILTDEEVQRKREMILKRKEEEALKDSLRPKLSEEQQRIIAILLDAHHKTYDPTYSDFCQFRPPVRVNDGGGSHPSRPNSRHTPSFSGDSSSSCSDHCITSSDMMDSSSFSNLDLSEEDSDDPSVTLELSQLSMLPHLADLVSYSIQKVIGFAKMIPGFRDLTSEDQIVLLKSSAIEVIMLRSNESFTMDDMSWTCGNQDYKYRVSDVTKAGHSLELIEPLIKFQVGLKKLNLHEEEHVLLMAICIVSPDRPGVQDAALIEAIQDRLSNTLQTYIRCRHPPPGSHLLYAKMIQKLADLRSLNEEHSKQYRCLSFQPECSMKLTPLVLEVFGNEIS
Chain of Androgen receptor (Homo sapiens) (P10275 whole entry, looked up): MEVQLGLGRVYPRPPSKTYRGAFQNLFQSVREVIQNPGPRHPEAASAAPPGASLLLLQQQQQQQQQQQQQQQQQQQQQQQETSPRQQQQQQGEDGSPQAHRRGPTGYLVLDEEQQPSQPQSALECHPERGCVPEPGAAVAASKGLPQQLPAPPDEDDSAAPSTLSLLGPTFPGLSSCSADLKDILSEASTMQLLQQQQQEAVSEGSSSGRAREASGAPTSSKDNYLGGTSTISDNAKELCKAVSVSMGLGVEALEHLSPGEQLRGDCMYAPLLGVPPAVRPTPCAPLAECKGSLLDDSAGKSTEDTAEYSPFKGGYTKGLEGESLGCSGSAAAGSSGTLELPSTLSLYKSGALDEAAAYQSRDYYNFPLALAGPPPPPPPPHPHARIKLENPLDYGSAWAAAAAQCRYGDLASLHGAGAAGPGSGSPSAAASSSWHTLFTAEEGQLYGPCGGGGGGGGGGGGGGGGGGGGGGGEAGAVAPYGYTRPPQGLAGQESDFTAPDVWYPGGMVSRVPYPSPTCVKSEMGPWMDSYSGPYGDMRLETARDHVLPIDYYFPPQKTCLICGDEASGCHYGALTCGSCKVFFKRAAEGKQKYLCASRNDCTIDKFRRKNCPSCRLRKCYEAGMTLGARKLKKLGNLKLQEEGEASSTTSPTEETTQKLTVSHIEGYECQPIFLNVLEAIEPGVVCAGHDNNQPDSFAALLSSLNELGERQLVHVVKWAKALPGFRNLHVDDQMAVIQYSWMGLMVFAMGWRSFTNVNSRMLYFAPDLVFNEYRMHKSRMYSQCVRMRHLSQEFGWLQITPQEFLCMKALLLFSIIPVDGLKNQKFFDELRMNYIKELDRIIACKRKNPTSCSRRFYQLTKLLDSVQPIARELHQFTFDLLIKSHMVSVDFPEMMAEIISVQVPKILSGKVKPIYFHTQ
Chain of Glucocorticoid receptor (Homo sapiens) (P04150 whole entry, looked up): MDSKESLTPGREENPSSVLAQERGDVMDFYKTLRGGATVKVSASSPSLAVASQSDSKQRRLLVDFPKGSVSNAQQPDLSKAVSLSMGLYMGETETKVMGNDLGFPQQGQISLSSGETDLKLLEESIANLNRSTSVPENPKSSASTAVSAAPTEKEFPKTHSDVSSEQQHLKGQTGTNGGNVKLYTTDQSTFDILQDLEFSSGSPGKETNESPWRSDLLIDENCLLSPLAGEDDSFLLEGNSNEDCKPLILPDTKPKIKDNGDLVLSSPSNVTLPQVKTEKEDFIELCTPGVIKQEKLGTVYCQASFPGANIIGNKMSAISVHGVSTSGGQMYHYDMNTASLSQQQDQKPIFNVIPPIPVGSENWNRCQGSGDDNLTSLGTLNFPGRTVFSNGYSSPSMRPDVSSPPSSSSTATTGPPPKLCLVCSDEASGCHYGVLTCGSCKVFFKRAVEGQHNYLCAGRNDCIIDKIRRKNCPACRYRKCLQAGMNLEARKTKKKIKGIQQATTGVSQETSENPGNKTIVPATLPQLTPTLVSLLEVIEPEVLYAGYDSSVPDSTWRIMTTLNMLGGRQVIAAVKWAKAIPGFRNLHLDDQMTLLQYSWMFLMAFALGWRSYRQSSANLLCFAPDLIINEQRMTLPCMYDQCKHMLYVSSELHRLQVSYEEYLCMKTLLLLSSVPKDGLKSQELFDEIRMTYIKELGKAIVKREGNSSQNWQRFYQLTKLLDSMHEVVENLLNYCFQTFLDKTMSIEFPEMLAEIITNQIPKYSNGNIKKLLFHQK
Chain of Bile acid receptor (Homo sapiens) (Q96RI1 whole entry, looked up): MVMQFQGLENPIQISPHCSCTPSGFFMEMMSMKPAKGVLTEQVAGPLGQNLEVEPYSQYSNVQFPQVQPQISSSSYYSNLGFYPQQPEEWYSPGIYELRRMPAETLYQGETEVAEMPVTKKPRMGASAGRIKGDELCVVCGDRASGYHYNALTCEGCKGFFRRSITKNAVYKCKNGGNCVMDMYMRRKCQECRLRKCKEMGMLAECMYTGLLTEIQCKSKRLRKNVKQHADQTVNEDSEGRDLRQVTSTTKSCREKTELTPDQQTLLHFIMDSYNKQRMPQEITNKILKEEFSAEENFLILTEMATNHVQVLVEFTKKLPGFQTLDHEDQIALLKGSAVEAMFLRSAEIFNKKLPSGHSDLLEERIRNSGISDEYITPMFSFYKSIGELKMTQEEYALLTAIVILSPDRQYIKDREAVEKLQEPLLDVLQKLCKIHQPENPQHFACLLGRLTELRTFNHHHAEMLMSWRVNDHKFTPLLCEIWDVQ
Chain of Peroxisome proliferator-activated receptor gamma (Homo sapiens) (P37231 whole entry, looked up): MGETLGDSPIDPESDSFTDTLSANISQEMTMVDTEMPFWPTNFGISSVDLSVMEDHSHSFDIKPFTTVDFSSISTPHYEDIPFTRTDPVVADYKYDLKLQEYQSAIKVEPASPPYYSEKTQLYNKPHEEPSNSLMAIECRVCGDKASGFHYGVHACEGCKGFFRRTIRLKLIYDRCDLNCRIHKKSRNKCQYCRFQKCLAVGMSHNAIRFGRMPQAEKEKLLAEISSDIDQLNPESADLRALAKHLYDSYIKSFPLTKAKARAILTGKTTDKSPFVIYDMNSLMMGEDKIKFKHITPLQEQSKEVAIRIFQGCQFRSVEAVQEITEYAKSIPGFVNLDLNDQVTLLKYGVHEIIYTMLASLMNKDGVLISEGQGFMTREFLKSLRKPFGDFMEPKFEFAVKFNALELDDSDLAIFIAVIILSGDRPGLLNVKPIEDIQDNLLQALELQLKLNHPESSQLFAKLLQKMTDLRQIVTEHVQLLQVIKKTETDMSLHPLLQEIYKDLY
Chain of Peroxisome proliferator-activated receptor delta (Homo sapiens) (Q03181 whole entry, looked up): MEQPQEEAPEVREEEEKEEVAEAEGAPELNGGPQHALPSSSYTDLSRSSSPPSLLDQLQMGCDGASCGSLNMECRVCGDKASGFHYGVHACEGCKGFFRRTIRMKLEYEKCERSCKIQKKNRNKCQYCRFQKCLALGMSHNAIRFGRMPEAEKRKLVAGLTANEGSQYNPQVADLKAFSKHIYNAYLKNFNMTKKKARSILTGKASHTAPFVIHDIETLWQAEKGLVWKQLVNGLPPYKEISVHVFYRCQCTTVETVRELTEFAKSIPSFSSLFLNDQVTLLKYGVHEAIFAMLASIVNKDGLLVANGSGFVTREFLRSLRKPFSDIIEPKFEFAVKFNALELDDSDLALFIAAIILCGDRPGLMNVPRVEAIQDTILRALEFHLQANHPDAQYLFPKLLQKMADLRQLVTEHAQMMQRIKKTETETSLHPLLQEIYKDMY

SMILES: CC(=C/C=C/C(C)=C/C=C/C=C(C)/C=C/C=C(C)/C=C/C(=O)O)/C=C/C(=O)O
- outcome [1]: inactive
- outcome [2]: inactive
- outcome [3]: inactive
- max response [4]: 11.7%
- Potency [5]: inactive
- outcome [6]: inactive
- outcome [7]: inactive
- outcome [8]: inactive
- outcome [9]: inactive

SMILES: CCCC(C)CO (centres undefined)
- outcome [1]: inactive
- outcome [2]: inactive
- activation [10]: 0.0234% (inactive)
- outcome [3]: inactive
- max response [4]: -16%
- Potency [5]: inactive
- outcome [6]: inactive
- outcome [7]: inactive

SMILES: O=C1CCCCC1
- outcome [1]: inactive
- max response [4]: 1.87%
- Potency [5]: inactive
- outcome [6]: inactive
- outcome [7]: inactive
- outcome [8]: inactive
- outcome [9]: inactive

SMILES: Nc1cccc([N+](=O)[O-])c1
- outcome [1]: inactive
- outcome [2]: inactive
- activation [10]: 0.474% (inactive)
- outcome [3]: inactive
- outcome [6]: inactive
- outcome [7]: inactive

SMILES: CCC1CO1 (centres undefined)
- outcome [2]: inactive
- activation [10]: -3% (inactive)
- outcome [3]: inactive
- max response [4]: -69.5%
- Potency [5]: inactive
- outcome [6]: inactive
- outcome [7]: inactive
- outcome [8]: inactive
- outcome [9]: inactive

SMILES: Cc1ccc2cccnc2c1
- outcome [1]: inactive
- outcome [3]: inactive
- outcome [6]: inactive
- outcome [8]: inactive
- outcome [9]: inactive

SMILES: C=Cc1ccccc1C=C
- outcome [2]: inactive
- activation [10]: 2.03% (inactive)
- outcome [3]: inactive
- max response [4]: -7.99%
- Potency [5]: inactive
- outcome [6]: inactive
- outcome [7]: inactive
- outcome [8]: inactive
- outcome [9]: inactive

SMILES: NC(=S)NNC(N)=S
- outcome [2]: inactive
- activation [10]: -4.1% (inactive) and -4.08% (inactive)
- outcome [3]: inactive
- max response [4]: -7.61% and 32%
- Potency [5]: inactive
- outcome [6]: inactive
- outcome [7]: inactive

SMILES: CC(C=O)Cc1ccc(C(C)(C)C)cc1 (centres undefined)
- outcome [1]: inactive
- activation [10]: -5.34% (inactive)
- outcome [3]: inactive
- max response [4]: 41.6%
- Potency [5]: inactive
- outcome [6]: inactive
- outcome [7]: inactive
- outcome [8]: inactive
- outcome [9]: inactive

SMILES: CC(C)c1ccccc1
- outcome [1]: inactive
- outcome [2]: inactive
- activation [10]: -12.7% (inactive)
- outcome [3]: inactive
- outcome [6]: inactive
- outcome [7]: inactive
- outcome [8]: inactive
- outcome [9]: inactive

SMILES: Cc1ccc(N(C)C)cc1
- outcome [1]: inactive
- activation [10]: -4.85% (inactive)
- outcome [3]: inactive
- max response [4]: 17.3%
- Potency [5]: inactive
- outcome [6]: inactive
- outcome [8]: inactive
- outcome [9]: inactive

SMILES: Nc1cc(S(=O)(=O)O)ccc1O
- outcome [1]: inactive
- activation [10]: -0.152% (inactive)
- outcome [3]: inactive
- max response [4]: 15.9%
- Potency [5]: inactive
- outcome [6]: inactive
- outcome [8]: inactive
- outcome [9]: inactive

SMILES: CC/C=C1/OC(=O)c2ccccc21
- outcome [1]: inactive
- outcome [3]: inactive
- max response [4]: 6.22%
- Potency [5]: inactive
- outcome [6]: inactive
- outcome [8]: inactive
- outcome [9]: inactive

SMILES: CNC(=O)N(c1ccccc1)c1ccccc1
- outcome [1]: inactive
- outcome [6]: inactive

SMILES: CCCC(Cl)CCCC(Cl)CCC(Cl)CCC(Cl)CCC(Cl)CCCC(Cl)CCC (centres undefined)
- outcome [1]: inactive
- activation [10]: 3.07% (inactive)
- outcome [3]: inactive
- max response [4]: -30.6%
- Potency [5]: inactive
- outcome [6]: inactive
- outcome [8]: inactive

SMILES: C=C(C)C(=O)OC
- outcome [2]: inactive
- activation [10]: -3.9% (inactive)
- outcome [3]: inactive
- max response [4]: -44.8%
- Potency [5]: inactive
- outcome [6]: inactive
- outcome [7]: inactive

SMILES: Cc1ccc(C)cc1
- outcome [1]: inactive
- outcome [2]: inactive
- activation [10]: -0.888% (inactive)
- outcome [3]: inactive
- max response [4]: -6.55%
- Potency [5]: inactive
- outcome [8]: inactive
- outcome [9]: inactive

SMILES: CCOc1ccc(NC(C)=O)cc1N
- outcome [1]: inactive
- max response [4]: -0.981%
- Potency [5]: inactive
- outcome [6]: inactive
- outcome [8]: inactive
- outcome [9]: inactive

SMILES: CCCOCC(C)OCC(C)O (centres undefined)
- outcome [1]: inactive
- outcome [2]: inactive
- outcome [3]: inactive
- max response [4]: -11.5%
- outcome [6]: inactive
- outcome [8]: inactive
- outcome [9]: inactive

SMILES: BrC(Br)C(Br)Br
- outcome [1]: inactive
- activation [10]: -1.02% (inactive)
- max response [4]: -3.11%
- Potency [5]: inactive
- outcome [6]: inactive
- outcome [7]: inactive
- outcome [8]: inactive
- outcome [9]: inactive

SMILES: CCOc1cc(OCC)c(C(C)=O)cc1OCC
- outcome [1]: inactive
- outcome [2]: inactive
- outcome [3]: inactive
- outcome [6]: inactive
- outcome [7]: inactive
- outcome [8]: inactive
- outcome [9]: inactive

SMILES: Cc1ccc2oc(=O)ccc2c1
- outcome [2]: inactive
- activation [10]: -1.61% (inactive)
- outcome [3]: inactive
- max response [4]: 1.44% and 30.5%
- Potency [5]: inactive
- outcome [6]: inactive
- outcome [7]: inactive

SMILES: c1ccsc1
- outcome [1]: inactive
- outcome [3]: inactive
- max response [4]: -2.14%
- Potency [5]: inactive
- outcome [6]: inactive
- outcome [7]: inactive

SMILES: O=[N+]([O-])c1cc(C(F)(F)F)ccc1Cl
- outcome [1]: inactive
- outcome [3]: inactive
- outcome [6]: inactive
- outcome [7]: inactive

SMILES: O=C(O)CCSSCCC(=O)O
- outcome [1]: inactive
- activation [10]: -5.98% (inactive)
- outcome [3]: inactive
- max response [4]: 29.9%
- Potency [5]: inactive
- outcome [6]: inactive
- outcome [8]: inactive
- outcome [9]: inactive

SMILES: O=C(Cl)c1ccccc1[N+](=O)[O-]
- outcome [1]: inactive
- activation [10]: -0.396% (inactive)
- outcome [3]: inactive
- outcome [6]: inactive

SMILES: CC#N
- outcome [2]: inactive
- activation [10]: -2.4% (inactive)
- outcome [3]: inactive
- max response [4]: 21.5%

SMILES: Nc1ccc(Cl)cc1[N+](=O)[O-]
- outcome [1]: inactive
- activation [10]: -4.92% (inactive)
- outcome [3]: inactive
- max response [4]: 66.3%
- Potency [5]: inactive
- outcome [6]: inactive
- outcome [7]: inactive
- outcome [8]: inactive
- outcome [9]: inactive

SMILES: CC(=O)Nc1cccc(N)c1
- outcome [2]: inactive
- activation [10]: -4.95% (inactive)
- outcome [3]: inactive
- max response [4]: 38.5%
- Potency [5]: inactive
- outcome [6]: inactive
- outcome [7]: inactive
- outcome [8]: inactive

SMILES: Cc1ccc(CO)cc1
- outcome [2]: inactive
- activation [10]: -5.3% (inactive)
- outcome [3]: inactive
- max response [4]: 17.6%
- Potency [5]: inactive
- outcome [6]: inactive
- outcome [7]: inactive
- outcome [8]: inactive
- outcome [9]: inactive

SMILES: CCN(Cc1ccccc1)c1ccccc1
- outcome [1]: inactive
- outcome [6]: inactive
- outcome [7]: inactive
